Legend:
Type in all cases: functional
[1] = biological target: Solute carrier family 2, facilitated glucose transporter member 1 (Homo sapiens) (UniProt P11166); assay: ST_JUDE_LEISH: Cytotoxicity at 2uM final concentration against transgenic Leishmania Mexicana promastigotes LmGLUT1 that are glucose transport deficient and complemented with the human glucose transporter GLUT1. Activity is measured by DNA content using SYBR green in vitro
[2] = biological target: Hexose transporter 1 (Plasmodium falciparum) (UniProt O97467); assay: ST_JUDE_LEISH: Cytotoxicity at 2uM final concentration against transgenic Leishmania Mexicana promastigotes LmPfHT that are glucose transport deficient and complemented with the Plasmodium falciparum hexose transporter. Activity is measured by DNA content using SYBR green in vitro
[3] = biological target: Glucose transporter (Leishmania mexicana) (UniProt O61059); assay: ST_JUDE_LEISH: Cytotoxicity at 2uM final concentration against transgenic Leishmania Mexicana promastigotes LmGT2 that are glucose transport deficient and complemented with the L. Mexicana glucose transporter 2. Activity is measured by DNA content using SYBR green in vitro

Chain of Solute carrier family 2, facilitated glucose transporter member 1 (Homo sapiens) (P11166 whole entry): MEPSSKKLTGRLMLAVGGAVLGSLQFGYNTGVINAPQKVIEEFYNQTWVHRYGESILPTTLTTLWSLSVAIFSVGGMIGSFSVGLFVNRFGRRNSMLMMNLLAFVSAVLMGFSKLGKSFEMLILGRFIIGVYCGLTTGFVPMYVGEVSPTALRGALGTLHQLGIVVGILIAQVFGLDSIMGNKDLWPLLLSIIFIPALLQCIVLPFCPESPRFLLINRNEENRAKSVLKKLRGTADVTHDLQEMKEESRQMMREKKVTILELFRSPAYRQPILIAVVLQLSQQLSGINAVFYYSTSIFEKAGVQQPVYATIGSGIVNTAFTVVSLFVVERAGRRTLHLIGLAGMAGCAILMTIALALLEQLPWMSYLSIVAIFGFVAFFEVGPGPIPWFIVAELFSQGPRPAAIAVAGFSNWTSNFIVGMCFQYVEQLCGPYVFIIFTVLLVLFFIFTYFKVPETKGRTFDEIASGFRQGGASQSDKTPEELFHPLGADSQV

SMILES | inhibition [1] | inhibition [2] | inhibition [3]
CC(C)CNC(=S)N1CCCN(c2nc3ccc(Cl)cc3s2)CC1 | 3.18% | 2.71% | 0.2%
Cc1c(Cl)ccc2c(C(=O)Nc3ccncc3)cc(-c3cccnc3)nc12 | -4.52% | -2.06% | -2.1%
O=C(Nc1ccc(N2CCCN(Cc3cccc(F)c3)CC2)cc1)c1cccs1 | -0.38% | -0.87% | -3.03%
Cc1cc(NCCc2ccccc2)nc(NC(=N)Nc2cccc(Cl)c2)n1 | -0.54% | 1.42% | 0.63%
CCOC(=O)c1nc(-c2cc(Cl)nc(Cl)c2)[nH]c1NC(=S)NCc1ccc(NS(C)(=O)=O)cc1 | -2.02% | -1.98% | -1.67%
COc1cc2c(c(Cl)c1OC)CCN(Cc1ccccc1)CC2c1ccc(C(N)=O)cc1 (stereo not given) | 2.24% | 1.77% | 1.62%
Cc1cnc(NCC2CCCCC2)nc1N[C@@H](CO)C(=O)Nc1ccccc1 | 1.68% | 2.03% | -0.71%
O=C(Nc1ccc(F)cc1F)NC1CCN(c2ccnc3cc(Cl)ccc23)C1 (stereo not given) | 6.88% | 7.63% | 6.34%
N#Cc1ccc(-c2ccc(C(=O)NCCCCN3CCC(c4ccc5c(c4OCc4ccccn4)CCCC5)CC3)cc2)cc1 | -0.71% | 1.73% | 0.17%
O=C(NCCN1CCOCC1)c1ccc(N2CCC(Oc3ccc4ccccc4c3)CC2)nc1 | 7.02% | 6.04% | 6.12%
COc1ccc2nccc([C@H](O)CN3CCC(NCc4ccc5c(c4C)OCCO5)CC3)c2n1 | 41% | 59.7% | 69.1%
COc1cc(OC)c(OC)cc1C=NN=c1cc(C)[nH]c2ccccc12 | 1.25% | 1.67% | -1.17%
N#Cc1c(N)n(CCc2ccc(F)cc2)c2nc3ccccc3nc12 | 1.05% | 1.58% | -0.08%
O=S(=O)(Nc1cccc(CCN2CCC(N3CCCCC3)CC2)c1)c1ccc(Cl)cc1 | 1.09% | 1.72% | 0.8%
CN(C)CCCOc1ccc(CN2CC[C@H](NC(=O)c3ccc(Cl)c(Cl)c3)C2)cc1Br | 3.8% | 0.94% | 0.53%
CC(CCc1ccccc1)NCC(O)c1cccc(C(F)(F)F)c1 (stereo not given) | 5.1% | 5.17% | 3.76%
COc1cc(Cc2cnc(N)nc2N)ccc1OCc1ccc(-c2csnn2)cc1 | 9.75% | 9.64% | 11.7%
NC(=O)c1ccc(-c2ccc3ccnc(N)c3c2)cc1 | 7.25% | 6.12% | 4.88%

SMILES | inhibition [1] | inhibition [2] | inhibition [3]
Fc1ccc(C=NN=c2cc[nH]c3ccc(C(F)(F)F)cc23)cc1 | 6.39% | 6.15% | 5.46%
N=C(N)NCCCN(Cc1ccccc1)c1ccccc1 | 3.87% | 2.61% | 1.89%
Cc1[nH]c(C)c(-c2ccc(Oc3ccc(C(F)(F)F)cc3)cc2)c(=O)c1Br | 3.22% | 5.35% | 3.05%
O=C(NC1CCCCC1)N(Cc1ccc(-c2ccc(CNC3CCCC3)cc2)cc1)C1CCN(Cc2ccccc2)CC1 | 1.76% | 3.96% | 5.15%
CCCCCCCCn1ccc(=N)cc1 | 4.46% | 3.06% | 0.3%
CN(C)C1CCN(CC#Cc2cc3ncnc(Nc4ccc(OCc5cccc(F)c5)c(Cl)c4)c3s2)CC1 | 1.79% | 0.49% | 2.9%
CN1CCC(N2CCN(Cc3cccc(-c4ccc(-c5nc6ccccc6[nH]5)cc4)c3)CC2)CC1 | 2.84% | 1.99% | 0.07%
CCNc1cc(C(=O)N[C@@H](Cc2ccccc2)[C@H](O)CNC(C)(C)Cc2ccccc2)cc(N2CCCC2=O)c1 | 3.58% | 0.61% | 0.81%
COc1cc2c(Nc3cccc(NC(=O)c4ccccc4)c3)ncnc2cc1OCCCN1CCOCC1 | 0.63% | 2.08% | 0.27%
O=C(NCCCCN1CCC(C(c2ccccc2)c2ccccc2)CC1)c1ccc(NC(=O)c2ccc(Cl)cc2)cc1 | -0.78% | -0.4% | -1.74%
CCc1ccc(C2CCN(CCCCNC(=O)c3ccc(NC(=O)c4ccc(Cl)cc4)cc3)CC2)c(OCCO)c1 | 3.01% | 2.33% | 1.61%
CS(=O)(=O)Nc1ccc2[nH]cc(C3CCN(CC(O)C4CCN(C(=O)/C=C/c5ccc(Cl)c(Cl)c5)CC4)CC3)c2c1 (stereo not given) | 4.85% | 2.94% | 3.3%
COc1c(C2CCN(CCCCNC(=O)c3ccc(-c4ccc(C#N)cc4)cc3)CC2)ccc2c1C(C)(C)CCC2(C)C | 1.57% | 2.62% | -0.67%
Cc1cccc2nc(-c3cccc(-c4ccc(CNCc5cccc(N)c5)cc4)c3)[nH]c12 | -2.78% | -1.49% | -2.56%
O=C(/C=C/c1ccc(Cl)c(Cl)c1)NCCCCCCN1CCCN(C(=O)Nc2ccc(Cl)c(C(F)(F)F)c2)CC1 | -1.95% | 0.9% | -1.22%
Clc1ccc(CCNCCCCCCNCCc2ccc3c(c2)OCO3)cc1 | 8.05% | 8.53% | 7.21%
CCCOc1ccc(C=C(CC(=O)O)c2nc3ccccc3s2)cc1OCC | 2.27% | 2.53% | -7.54%

— ChEMBL document CHEMBL3433997, “St. Jude Leishmania screening dataset” (2016)
